Molecules are shown by their SMILES. Out of some 360,000 compounds screened, about 11,000 (3.1%) were called active. Roughly 2% stayed inconclusive and do not appear here. Cut-off read from the data, not from the text of the source: active = fluorescence intensity above about 16000; inconclusive = no clear call, values can overlap the other calls; inactive = below that. This excerpt belongs to a sample that is enriched for actives.

A short description of the assay: compound fluorescence in toxin protease inhibitor counterscreen, primary screen, artefact control for toxin protease inhibitor project, biochemical, multiplex microsphere, HTS (AID 624483). As to conditions: compound autofluorescence counterscreen, microsphere flow cytometry; active compounds read high. Background: Counterscreens check selectivity or assay interference.
Consider `CCOC(=O)C1=CC[C@@H](c2ccccc2)N(S(=O)(=O)c2ccc(C)cc2)[C@H]1c1cccc(OC)c1`, for which the fluorescence intensity was 6140 (inactive).

Take `CC(OC(=O)c1ccc(NS(=O)(=O)c2ccc3[nH]c(=O)[nH]c3c2)cc1)C(=O)Nc1cccc(Cl)c1Cl` (stereo unspecified): the fluorescence intensity is 3440 (inactive).

Turning to `COc1cccc(CNc2nc(NCc3ccccc3OC)nc3ccsc23)c1`, the fluorescence intensity is 2990 (inactive).

In the case of `Cc1cc(C)cc(OCC(=O)Nc2ccc(S(=O)(=O)Nc3ccccn3)cc2)c1`, the fluorescence intensity is 2260 (inactive).

On to `CCCc1nc2oc3c(OCC)ncnc3c2c2c1COC(C)(C)C2`, for which the fluorescence intensity is 19200 (active).

As to `COc1ccc(C)cc1S(=O)(=O)Nc1cccc(Cl)c1Cl`, the fluorescence intensity is 2450 (inactive).

Take `COCCCn1c(SCC(=O)Nc2ccccc2)nnc1-c1ccncc1`: the fluorescence intensity was 3490 (inactive).

Turning to `CCN1CCN(C2CCCCC2NS(=O)(=O)c2ccc(Cl)cc2)CC1` (stereo unspecified), the fluorescence intensity is 5580 (inactive).

On to `CCOC(=O)CNC(=O)CSc1nc2cccnc2n1CC`, for which the fluorescence intensity is 4460 (inactive).

As for `CN(CC(=O)NC1CCN(Cc2ccccc2)CC1)S(=O)(=O)c1ccc(Cl)s1`, the fluorescence intensity is 4220 (inactive).

`CN1CC(c2ccccc2)C2(COc3ccccc3C2=O)C12C(=O)Nc1ccccc12` (stereo unspecified): the fluorescence intensity was 16700 (active).

On to `c1nnc2c3c4c(sc3ncn12)CCC4`, for which the fluorescence intensity is 23300 (active).

For the compound `CC(C)Nc1ncnc2c1ncn2[C@H]1CN(Cc2ccncc2)C[C@@H](CO)O1`, the fluorescence intensity is 2910 (inactive).

As for `COc1ccc(NC(=O)c2oc3ccc(S(=O)(=O)N4CCOCC4)cc3c2C)cc1`, the fluorescence intensity was 4190 (inactive).

Regarding `CC(C)CNC(=S)NC(=O)c1ccc(Cl)cc1`, the fluorescence intensity is 2350 (inactive).

Turning to `Cc1ccc2c(=O)cc(C(=O)NCCc3ccc(S(N)(=O)=O)cc3)oc2c1C`, the fluorescence intensity was 3650 (inactive).

For `COc1ccc(OC)c(NC(=S)N2CCc3ccccc3C2)c1`, the fluorescence intensity was 2080 (inactive).

Consider `Cc1ccc(CNC(=O)c2cc(-c3ccccc3C)n(CC3CC(c4cccc([N+](=O)[O-])c4)=NO3)n2)cc1` (stereo unspecified), for which the fluorescence intensity was 4220 (inactive).

On to `Cc1ccc(CCNC(=O)C2CCN(S(=O)(=O)N3CCCC3)CC2)cc1`, for which the fluorescence intensity was 9470 (inactive).

With `CC(C)(O)C1=C[N+](=O)CC=C1`, the fluorescence intensity was 6070 (inactive).

With `COc1ccc(C2OC(CCc3ccccc3)Cc3[nH]c(=S)[nH]c(=O)c32)cc1` (stereo unspecified), the fluorescence intensity is 5590 (inactive).

For the compound `CC1=CC(=NNS(=O)(=O)c2ccc([N+](=O)[O-])cc2)CC(C)(C)C1`, the fluorescence intensity was 3700 (inactive).

In the case of `C/C(COc1ccccc1)=N\NC(=O)c1nnn(-c2nonc2N)c1-c1ccc(C)cc1`, the fluorescence intensity is 2830 (inactive).

With `C=C(C)c1cccc(C(C)(C)NC(=O)NC2CCCC2)c1`, the fluorescence intensity was 9090 (inactive).

On to `COc1ccc(-c2ccc(Nc3ccc(S(=O)(=O)N4CCCC4)cc3)nn2)cc1OC`, for which the fluorescence intensity was 22500 (active).

`CCNC(=O)NC(=O)C(C)OC(=O)c1cc(S(=O)(=O)N2CCCCCC2)ccc1OC` (stereo unspecified): the fluorescence intensity is 3480 (inactive).

Regarding `O=C(Nc1ccc(Cl)cn1)c1ccccc1-c1ccccc1`, the fluorescence intensity is 3610 (inactive).

With `Cc1ccccc1Cn1c(C)c(C(=O)NCc2cccc(C(F)(F)F)c2)sc1=O`, the fluorescence intensity is 5450 (inactive).

Take `C=CCn1c(SCC(=O)NCC2CCCO2)nc2sc(C)c(C)c2c1=O` (stereo unspecified): the fluorescence intensity was 5940 (inactive).

Take `CCCNC(=O)C1(C)CCN1C(=O)C1(c2ccccc2)CC1` (stereo unspecified): the fluorescence intensity is 3570 (inactive).

For `COc1ccc(CNC(=O)C2CCCC2)cc1`, the fluorescence intensity is 5540 (inactive).

Regarding `O=C(N/N=C/c1sc(N2CCCCC2)nc1-c1cccs1)c1cccnc1`, the fluorescence intensity was 16400 (active).

Take `COc1ccc(OCCCC(=O)Oc2ccc(OC)cc2)cc1`: the fluorescence intensity was 21300 (active).

With `COc1ccc(/C=C/C(=O)Nc2c(C)nn(C)c2C)cc1COc1ccc(Br)cc1`, the fluorescence intensity is 8730 (inactive).

Regarding `O=C(N1CCOCC1)N1CCOCC1`, the fluorescence intensity was 21400 (active).

For the compound `Cc1cc2oc(=O)cc(CN(C)Cc3ccccc3)c2cc1Cl`, the fluorescence intensity is 6000 (inactive).

With `Cc1nn(-c2ccccc2)c(C)c1NC(=O)CCl`, the fluorescence intensity was 2020 (inactive).

In the case of `CC1(C(=O)Nc2ccc3c(c2)OCCO3)CCN1C(=O)Cc1cc(F)ccc1F` (stereo unspecified), the fluorescence intensity is 3870 (inactive).

Regarding `COC(=O)[C@]12CCCCC=C1N(Cc1ccco1)C(=O)[C@H](CC(=O)NCC1CCCCC1)C2`, the fluorescence intensity was 4680 (inactive).

`CCCOc1ccccc1C1CC(=O)Nc2cc3c(cc21)OCO3` (stereo unspecified): the fluorescence intensity is 3540 (inactive).

In the case of `COc1cccc(N(CC(=O)NC2CCCC2)C(=O)Cn2nnc(-c3ccc(C)cc3)n2)c1`, the fluorescence intensity is 20000 (active).

Consider `O=C(NCCc1csc(-c2ccccc2)n1)c1ccccc1F`, for which the fluorescence intensity is 3720 (inactive).

Consider `Cn1c(=O)[nH]c(=O)c2c1nc(N(CCO)Cc1ccccc1)n2Cc1ccccc1Cl`, for which the fluorescence intensity was 19800 (active).

For the compound `Cc1nc2nc(C)c(CCC(=O)N3CCC4(CC3)OCCO4)c(C)n2n1`, the fluorescence intensity was 8020 (inactive).

Turning to `O=C(O)c1ccc(COCC(F)(F)F)cc1`, the fluorescence intensity is 16300 (active).

As for `CCOC(=O)C1=C(COC(=O)[C@H](C)NS(=O)(=O)c2ccccc2F)NC(=O)NC1C` (stereo partly specified), the fluorescence intensity is 3650 (inactive).

As to `O=C(OCc1nc2ccccc2[nH]1)C1CCCCC1`, the fluorescence intensity was 2190 (inactive).

For the compound `CCC1(CC)NC(=O)N(Cc2nc3ccccc3s2)C1=O`, the fluorescence intensity is 3380 (inactive).

Take `Cc1oc(-c2ccccc2F)nc1CS(=O)CC(=O)NCCN1CCCCC1C` (stereo unspecified): the fluorescence intensity was 5840 (inactive).

For `O=C(c1ccc(F)cc1)N1CCCC(c2nc(-c3cccs3)no2)C1` (stereo unspecified), the fluorescence intensity was 4320 (inactive).

As for `O=C(CN1CCN(c2ccccn2)CC1)NC1CCCCC1`, the fluorescence intensity is 5140 (inactive).

On to `CN(C)/C=C/C(=O)c1ccccc1F`, for which the fluorescence intensity was 4920 (inactive).

Take `CN(C)c1ccc(N/C=C/C(=O)C(F)(F)F)cc1`: the fluorescence intensity is 3470 (inactive).

In the case of `CN(C)Cc1c(O)ccc2occ(C(O)c3ccccc3)c12` (stereo unspecified), the fluorescence intensity was 2380 (inactive).

`Cn1c(SCC(=O)c2cccs2)nnc1-c1ccco1`: the fluorescence intensity was 8030 (inactive).

Consider `CCOC(=O)c1c(-n2cnnn2)sc(C)c1C`, for which the fluorescence intensity was 20300 (active).

These data come from PubChem BioAssay AID624483 (NMMLSC, 2012).
